Test results published in PubChem BioAssay (NCATS).
Inconclusive results are not listed. Where a call stands in place of a potency, no number is given. Active and inactive are the calls of the source. The call rests on the fitted dose curve; tested in HEK293 reporter line.

assay: qHTS for Inhibitors of the Functional Ribonucleoprotein Complex (vRNP) of Lassa (LASV) Arenavirus: LASV Primary Screen - GLuc reporter signal (AID 1347082); details: LASV minigenome vRNP, Gaussia luciferase reporter; series mostly up to 57.5 µM; further: nearly all actives have a fitted effect of over 60% in size

Structure (SMILES) | Potency
O=C(CCCN1CCC(O)(c2ccc(Br)cc2)CC1)c1ccc(F)cc1 | inactive
CCCCN(CCCC)C(C(N)=O)c1ccc(OC)cc1 (stereo not drawn) | inactive
O=C(Nc1ccc(S(=O)(=O)N2CCOCC2)cc1)c1cc(Cl)ccc1NS(=O)(=O)c1ccc(Cl)s1 | inactive
CO[C@@H]1[C@@H](O[C@@H]2O[C@H](C)[C@@H](O[C@H]3C[C@@](C)(O)[C@@H](O)[C@H](C)O3)[C@H](N(C)C)[C@H]2O)[C@@H](CC=O)C[C@@H](C)[C@@H](O[C@@H]2CC[C@H](N(C)C)[C@@H](C)O2)/C=C/C=C/C[C@@H](C)OC(=O)C[C@H]1OC(C)=O | inactive
CO[C@]1(NC(=O)CSC(F)F)C(=O)N2C(C(=O)O)=C(CSc3nnnn3CCO)CO[C@H]21 | inactive
CCCCCN(CCCCC)C(=O)C(CCC(=O)O)NC(=O)c1ccc(Cl)c(Cl)c1 (stereo not drawn) | inactive
CN(C(=O)c1c(O)c2ccccc2n(C)c1=O)c1ccccc1 | inactive
Oc1c(I)cc(Cl)c2cccnc12 | inactive
O=C(O)CCC(=O)Nc1ccc(S(=O)(=O)Nc2nccs2)cc1 | inactive
CCCCCCCCCCCCCCC[C@H](O)[C@@H](N)CO | inactive
Oc1ccc(Cl)cc1Sc1cc(Cl)ccc1O | inactive
NNc1nnc(NN)c2ccccc12 | inactive
COc1cc2c(cc1OC)C(C(C(=O)N(CCc1ccc(OC)c(OC)c1OC)CCc1ccc(OC)c(OC)c1OC)c1ccccc1)=NCC2 (stereo not drawn) | inactive
CCCCC1(COC(=O)CCC(=O)O)C(=O)N(c2ccccc2)N(c2ccccc2)C1=O | inactive
CCOC(=O)C(=O)CCc1ccccc1 | inactive
O=C1CC2(CCCC2)CC(=O)N1CCNCC1COc2ccccc2O1 (stereo not drawn) | inactive
CCN1C(=O)c2ccccc2C1Nc1ccc(OCCN2CCCCC2)cc1 (stereo not drawn) | inactive
C[N+](C)(C)CCCCCCCCCC[N+](C)(C)C | inactive
O=C1c2ccccc2S(=O)(=O)N1CCCCN1CCN(c2ncccn2)CC1 | inactive
N=C(N)c1ccc2cc(OC(=O)c3ccc(N=C(N)N)cc3)ccc2c1 | inactive

Structure (SMILES) | Potency
CCC1NC(=O)c2cc(S(N)(=O)=O)c(Cl)cc2N1 (stereo not drawn) | inactive
CN(CCCN1c2ccccc2CCc2ccccc21)CC(=O)c1ccc(Cl)cc1 | inactive
CCCCCCCCNC(C)C(O)c1ccc(SC(C)C)cc1 (stereo not drawn) | inactive
CC(=O)Oc1c(C)c(C)c2c(c1C)CC[C@@](C)(CCC[C@H](C)CCC[C@H](C)CCCC(C)C)O2 | inactive
Cc1c(N)c(=O)n(-c2ccccc2)n1C | inactive
C[C@@H]1CCN(C(=O)[C@H](CCCN=C(N)N)NS(=O)(=O)c2cccc3c2NC[C@H](C)C3)[C@@H](C(=O)O)C1 | inactive
CCCCN1CCCC[C@H]1C(=O)Nc1c(C)cccc1C | inactive
CCN(CC)CCOCCOC(=O)C1(c2ccccc2)CCCC1 | inactive
C[C@]12CC[C@@H]3c4ccc(O)cc4CC[C@H]3[C@@H]1C[C@@H](O)[C@@H]2O | inactive
OC(CN1CCC(Cc2ccc(F)cc2)CC1)c1ccc(Cl)cc1 (stereo not drawn) | inactive
Clc1ccc(Cn2c(CN3CCCC3)nc3ccccc32)cc1 | inactive
c1ccc(CN(CC2=NCCN2)c2ccccc2)cc1 | inactive
CC(C(O)c1ccc(O)cc1)N1CCC(Cc2ccccc2)CC1 (stereo not drawn) | inactive
Nc1ccc(S(=O)(=O)Nc2cnc3ccccc3n2)cc1 | inactive
OC(CCCN1CCCCC1)(c1ccccc1)c1ccccc1 | inactive
C[N+]12CCC(CC1)C(OC(=O)C(O)(c1ccccc1)c1ccccc1)C2 (stereo not drawn) | inactive
CC(=O)c1ccc2c(c1)N(CCCN1CCC(CCO)CC1)c1ccccc1S2 | inactive
O=C(/C=C/c1ccccc1)NCCO | inactive
CN(C)C(=O)Oc1cccc([N+](C)(C)C)c1 | inactive

assay: qHTS for Inhibitors of the Functional Ribonucleoprotein Complex (vRNP) of Lassa (LASV) Arenavirus: Viability assay - alamar blue signal for LASV Primary Screen (AID 1347083); details: cell viability, alamar blue fluorescence (LASV minigenome counter-screen); series mostly up to 57.5 µM; further: nearly all actives have a fitted effect of over 80% in size

Structure (SMILES) | Potency
O=C(CCCN1CCC(O)(c2ccc(Br)cc2)CC1)c1ccc(F)cc1 | inactive
CCCCN(CCCC)C(C(N)=O)c1ccc(OC)cc1 (stereo not drawn) | inactive
O=C(Nc1ccc(S(=O)(=O)N2CCOCC2)cc1)c1cc(Cl)ccc1NS(=O)(=O)c1ccc(Cl)s1 | inactive
CO[C@@H]1[C@@H](O[C@@H]2O[C@H](C)[C@@H](O[C@H]3C[C@@](C)(O)[C@@H](O)[C@H](C)O3)[C@H](N(C)C)[C@H]2O)[C@@H](CC=O)C[C@@H](C)[C@@H](O[C@@H]2CC[C@H](N(C)C)[C@@H](C)O2)/C=C/C=C/C[C@@H](C)OC(=O)C[C@H]1OC(C)=O | inactive
CO[C@]1(NC(=O)CSC(F)F)C(=O)N2C(C(=O)O)=C(CSc3nnnn3CCO)CO[C@H]21 | inactive
CCCCCN(CCCCC)C(=O)C(CCC(=O)O)NC(=O)c1ccc(Cl)c(Cl)c1 (stereo not drawn) | inactive
CN(C(=O)c1c(O)c2ccccc2n(C)c1=O)c1ccccc1 | inactive
Oc1c(I)cc(Cl)c2cccnc12 | inactive
O=C(O)CCC(=O)Nc1ccc(S(=O)(=O)Nc2nccs2)cc1 | inactive
CCCCCCCCCCCCCCC[C@H](O)[C@@H](N)CO | inactive
Oc1ccc(Cl)cc1Sc1cc(Cl)ccc1O | inactive
NNc1nnc(NN)c2ccccc12 | inactive
COc1cc2c(cc1OC)C(C(C(=O)N(CCc1ccc(OC)c(OC)c1OC)CCc1ccc(OC)c(OC)c1OC)c1ccccc1)=NCC2 (stereo not drawn) | inactive
CCCCC1(COC(=O)CCC(=O)O)C(=O)N(c2ccccc2)N(c2ccccc2)C1=O | inactive
CCOC(=O)C(=O)CCc1ccccc1 | inactive
O=C1CC2(CCCC2)CC(=O)N1CCNCC1COc2ccccc2O1 (stereo not drawn) | inactive
CCN1C(=O)c2ccccc2C1Nc1ccc(OCCN2CCCCC2)cc1 (stereo not drawn) | inactive
C[N+](C)(C)CCCCCCCCCC[N+](C)(C)C | inactive
O=C1c2ccccc2S(=O)(=O)N1CCCCN1CCN(c2ncccn2)CC1 | inactive
N=C(N)c1ccc2cc(OC(=O)c3ccc(N=C(N)N)cc3)ccc2c1 | inactive

Structure (SMILES) | Potency
CCC1NC(=O)c2cc(S(N)(=O)=O)c(Cl)cc2N1 (stereo not drawn) | inactive
CN(CCCN1c2ccccc2CCc2ccccc21)CC(=O)c1ccc(Cl)cc1 | inactive
CCCCCCCCNC(C)C(O)c1ccc(SC(C)C)cc1 (stereo not drawn) | inactive
CC(=O)Oc1c(C)c(C)c2c(c1C)CC[C@@](C)(CCC[C@H](C)CCC[C@H](C)CCCC(C)C)O2 | inactive
Cc1c(N)c(=O)n(-c2ccccc2)n1C | inactive
C[C@@H]1CCN(C(=O)[C@H](CCCN=C(N)N)NS(=O)(=O)c2cccc3c2NC[C@H](C)C3)[C@@H](C(=O)O)C1 | inactive
CCCCN1CCCC[C@H]1C(=O)Nc1c(C)cccc1C | inactive
CCN(CC)CCOCCOC(=O)C1(c2ccccc2)CCCC1 | inactive
C[C@]12CC[C@@H]3c4ccc(O)cc4CC[C@H]3[C@@H]1C[C@@H](O)[C@@H]2O | inactive
OC(CN1CCC(Cc2ccc(F)cc2)CC1)c1ccc(Cl)cc1 (stereo not drawn) | inactive
Clc1ccc(Cn2c(CN3CCCC3)nc3ccccc32)cc1 | inactive
c1ccc(CN(CC2=NCCN2)c2ccccc2)cc1 | inactive
CC(C(O)c1ccc(O)cc1)N1CCC(Cc2ccccc2)CC1 (stereo not drawn) | inactive
Nc1ccc(S(=O)(=O)Nc2cnc3ccccc3n2)cc1 | inactive
OC(CCCN1CCCCC1)(c1ccccc1)c1ccccc1 | inactive
C[N+]12CCC(CC1)C(OC(=O)C(O)(c1ccccc1)c1ccccc1)C2 (stereo not drawn) | inactive
CC(=O)c1ccc2c(c1)N(CCCN1CCC(CCO)CC1)c1ccccc1S2 | inactive
O=C(/C=C/c1ccccc1)NCCO | inactive
CN(C)C(=O)Oc1cccc([N+](C)(C)C)c1 | inactive
